Assay results reported in PubChem BioAssay (EPA / NIEHS).
“And” between values parts separate entries of the source, which are not always exact repeats. Equal values may be shown once. The source made the active and inactive calls. The calls were made as follows: active = hit-call score of the fitted dose curve at least 0.9, where 1 is the maximum; inactive = score below 0.9.

What follows are compounds tested on Matrix Metallopeptidase 9 (MMP9), MMP9 (gene 4318) (assay: BSK_KF3CT_MMP9: BioMAP Diversity Plus: KF3CT Assay for Matrix Metallopeptidase 9 (MMP9) Biomarker Activity (AID 2283074)). Settings: primary human keratinocytes with fibroblasts; actives raise or lower the signal.
Experimental: BSK_KF3CT is a cell-based, multiplexed-readout assay that uses keratinocytes and foreskin fibroblasts, a human skin primary cell co-culture, with measurements taken at 24 hours after chemical dosing in a 96-well plate.BSK_KF3CT_MMP9 is an assay component measured in the BSK_KF3CT assay. It measures MMP-9 antibody related to regulation of gene expression using ELISA technology.Data from the assay component BSK_KF3CT_MMP9 was analyzed into 1 assay endpoint. This assay endpoint, BSK_KF3CT_MMP9, was analyzed with bidirectional fitting relative to DMSO as the negative control and baseline of activity. Using a type of binding reporter, gain or loss-of-signal activity can be used to understand changes in the signaling as they relate to the gene MMP9. Furthermore, this assay endpoint can be referred to as a primary readout, because this assay has produced multiple assay endpoints where this one serves a signaling function. To generalize the intended target to other relatable targets, this assay endpoint is annotated to the protease intended target family, where the subfamily is matrix metalloproteinase.
The levels of cell surface (or secreted, indicated by the prefix "s") biomarker endpoints were measured by ELISA. Overt cytotoxicity to cells in confluent adherent cultures (all systems other than the BT system) was assessed by measuring total protein levels using sulforhodamine B (SRB) staining in parallel cultures at the time of biomarker measurements, indicated as SRB endpoints. For proliferation assays for adherent cell types, individual cell types are cultured at sub-confluence and relative cell numbers quantified by SRB staining at time points optimized for each system (48 h: 3C and CASM3C systems; 72 h: BT and HDF3CGF systems; 96 h: SAg system). SRB was performed by staining cells with 0.1% SRB after fixation with 10% TCA and reading wells at 560 nm.Viability and proliferation of PBMC (T cells) was quantified by Alamar Blue reduction for the SAg and BT systems. For PBMC viability (referred to as PBMC Cytotoxicity within the assay endpoint names), cells were plated (75,000/well in a 96-well plate) and then chemical samples added for 1 h before addition of activators, SEB and TSST-1 (20 ng/mL final concentration each). Cells were incubated for 90 h. Then, Alamar Blue (20 uL/well) (Invitrogen, Cat DAL1100) was added for 6 h, and the plates were read with a fluorescence microplate reader at 546/580 nm (excitation/emission). For PBMC proliferation, cells were plated and activated as above but incubated for only 16 h prior to addition of Alamar Blue. Plates were read after 6 h.

Row | SMILES | outcome | AC50
1 | CC(=O)OCC=C(C)CCC=C(C)CCC=C(C)C | inactive | 
2 | CCCCCCCCCC(=O)OCC | inactive | 
3 | CCC(=O)OCC=Cc1ccccc1 | inactive | 
4 | C=C(F)C(=O)OC(C(F)(F)F)C(F)(F)F | inactive | 
5 | CCCCN(CCO)CCO | inactive | 
6 | Nc1ccc(N)c([N+](=O)[O-])c1 | inactive | 
7 | OCCN1CCOCC1 | inactive | 
8 | O=C(c1ccc(OCCN2CCCCC2)cc1)c1c(-c2ccc(O)cc2)sc2cc(O)ccc12 |  | 17.9 µM (active)
9 | CCCCCCCCCCCCS |  | 14.2 µM (active)
10 | NC(=O)c1c(Cl)cccc1Cl | inactive | 
11 | CC(C)(C)c1cccc(O)c1 | inactive | 
12 | CC/C(=C(\c1ccccc1)c1ccc(OCCN(C)C)cc1)c1ccccc1 |  | 7.84 µM (active) and 8.19 µM (active)
13 | O=C1OC2(c3ccc(O)cc3Oc3cc(O)ccc32)c2ccccc21 | inactive | 
14 | CC(=O)CCC=C(C)CCC=C(C)C | inactive | 
15 | CC(C)CCCC(C)(C)O | inactive | 
16 | CC=CC(=O)C1=C(C)C=CCC1(C)C | inactive | 
17 | O=C(O)C(F)(F)OC(F)(F)C(F)(F)OC(F)(F)C(F)(F)C(F)(F)C(F)(F)F | inactive | 
18 | CC(C)Cc1ccc(C(C)C(=O)O)cc1 (stereo not given) | inactive | 
19 | CCOC(=O)CCCCCCCCC(=O)OCC | inactive | 
20 | c1ccc2c(c1)-c1ccc3ccc4cccc5cc-2c1c3c45 | inactive | 

Row | SMILES | outcome | AC50
21 | C=C1CC/C=C(\C)CC[C@@H]2[C@@H]1CC2(C)C |  | 20 µM (active)
22 | c1ccc(Sc2ccccc2)cc1 |  | 32.7 µM (active)
23 | CCCCOCCOCCO | inactive | 
24 | C=C(C)C(N)=O | inactive | 
25 | C[C@]12CC[C@@H]3c4ccc(O)cc4CC[C@H]3[C@@H]1CC[C@@H]2O | inactive | 
26 | COc1ccccc1NC(=O)CC(C)=O | inactive | 
27 | CC(=O)c1ccc(C)cc1 | inactive | 
28 | CCOC(=O)C=Cc1ccccc1 | inactive | 
29 | C=C(C)C(=O)OCCC(F)(F)C(F)(F)C(F)(F)C(F)(F)C(F)(F)C(F)(F)C(F)(F)C(F)(F)F | inactive | 
30 | CCn1cc(C(=O)O)c(=O)c2ccc(C)nc21 | inactive | 
31 | O=C(O)C(F)(F)C(F)(F)C(F)(F)C(F)(F)C(F)(F)C(F)(F)C(F)(F)C(F)F | inactive | 
32 | CCCO[Si](OCCC)(OCCC)OCCC | inactive | 
33 | CC1=CC(C)C(C=O)C(C)C1 (stereo not given) (tested in a mixture with another compound) | inactive | 
34 | CC1(C)[C@H](C=C(Cl)Cl)[C@H]1C(=O)OCc1cccc(Oc2ccccc2)c1 | inactive | 
35 | OCC(F)(OC(F)(F)C(F)(OC(F)(F)C(F)(F)C(F)(F)F)C(F)(F)F)C(F)(F)F (stereo not given) |  | 5.19 µM (active) and 3.33 µM (active)
36 | C#C[C@]1(O)CC[C@H]2[C@@H]3CCc4cc(O)ccc4[C@H]3CC[C@@]21C | inactive | 
37 | C=CC(=O)OCC(CO)(COC(=O)C=C)COC(=O)C=C |  | 0.4 µM (active)
38 | O=S(=O)(O)C(F)(F)C(F)(F)OC(F)(F)C(F)(F)F | inactive | 
39 | CCCCCCCC1CCCC1=O (stereo not given) |  | 28.7 µM (active)
40 | CC(C)(CO)CO | inactive | 
